Results from PubChem BioAssay (Tox21).
Inconclusive results are not listed. Calls of active or inactive are those of the source. Unless noted, calls come from the whole dose curve; as a rule, active = well fitted curve in the direction sought with a large enough effect in the repeat runs; inconclusive = weak or mixed curves; inactive = no such curve, though single readings can be large; an effect the other way counts as inactive or inconclusive.

Key:
[1] = A CellTox Green Cytotoxicity Assay to monitor cytotoxicity in HepG2 cells - 0 hour (AID 1224882); note: nearly all actives have a fitted effect of over 35% in size
Outline: (§1)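 Fluorescent DNA-binding dye, 600 HepG2 cells/well, 5 h preincubation then compound in DMSO; same plates read at 0–40 h, 37 C.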

[2] = A CellTox Green Cytotoxicity Assay to monitor cytotoxicity in HepG2 cells - 32 hour (AID 1224883); note: nearly all actives have a fitted effect of over 50% in size; note: potency is the fitted concentration of half-maximal effect
Outline: as §1

[3] = A CellTox Green Cytotoxicity Assay to monitor cytotoxicity in HEK293 cells - 8 hour (AID 1224884); note: nearly all actives have a fitted effect of over 35% in size
Outline: (§2)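 Homogeneous no-lysis format: HEK293 cell suspension mixed with CellTox Green reagent, seeded, incubated 5 h at 37 C/5% CO2, then dosed by pintool with compound in DMSO.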

[4] = qHTS RealTime-Glo MT Cell Viability Assay in HepG2 cells - 16 hour (AID 1224885); note: nearly all actives have a fitted effect of over 50% in size
Outline: (§3)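 Cells + NanoLuc/prosubstrate dispensed (600 cells/well) → 5 h at 37 C/5% CO2 → compounds in DMSO transferred → 40 h incubation at 37 C, luminescence read at 0, 8, 16, 24, 32, 40 h.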

[5] = qHTS RealTime-Glo MT Cell Viability Assay in HEK293 cells - 24 hour (AID 1224886); note: top concentration of the series differs between compounds; nearly all actives have a fitted effect of over 50% in size
Outline: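 Tox21 10K qHTS, HEK293, 600 cells/well, RealTime-Glo reagent co-dispensed with cells; 5 h preincubation, compound by pintool, 37 C, luminescence at 0–40 h.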

[6] = qHTS RealTime-Glo MT Cell Viability Assay in HEK293 cells - 8 hour (AID 1224887); note: top concentration of the series differs between compounds; nearly all actives have a fitted effect of over 50% in size
Outline: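 Measured as luminescence from the same continuously cultured HEK293 wells at successive time points (0, 8, 16, 24, 32, 40 h) after compound addition. Reagent present from seeding; dosing at 5 h; incubation 37 C.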

[7] = qHTS RealTime-Glo MT Cell Viability Assay in HepG2 cells - 0 hour (AID 1224889); note: nearly all actives have a fitted effect of over 50% in size
Outline: as §3

[8] = A CellTox Green Cytotoxicity Assay to monitor cytotoxicity in HepG2 cells - 8 hour (AID 1224890); note: nearly all actives have a fitted effect of over 45% in size
Outline: as §1

[9] = qHTS assay to identify small molecule antagonists of the estrogen receptor alpha (ER-alpha) signaling pathway using the BG1 cell line in the presence of 0.1 nM 17-beta-estradiol - cell viability counter screen (AID 1259241); note: nearly all actives have a fitted effect of over 40% in size
Outline: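 Cytotoxicity counter-screen: live-cell protease activity measured by fluorescence (30 min reagent step) in the same wells. Cells were VM7Luc4E2 with endogenous ER-alpha and ERE-driven luciferase, treated 22 hr at 37C alongside 0.1 nM 17beta-estradiol final.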

[10] = qHTS assay to identify small molecule antagonists of the androgen receptor (AR) signaling pathway using the MDA cell line in the presence of 0.5 nM R1881 - cell viability counter screen (AID 1259242); note: nearly all actives have a fitted effect of over 45% in size
Outline: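 Human breast carcinoma MDA-kb2 cells, cultured without CO2, receive compounds alongside 0.5 nM (final) R1881 agonist. After 16 hr at 37C, viability is taken as live-cell protease signal.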

[11] = qHTS assay to identify small molecule HDAC inhibitors (AID 1259364); note: potency is the fitted concentration of half-maximal effect;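 note: wild-type HCT-116 cells with endogenous class I/II HDAC activity; nearly all actives have a fitted effect of over 45% in size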; for activity change, negative = inhibition: top concentration of the series differs between compounds
Outline: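 After a 2 hr compound incubation (37C, 5% CO2), HCT-116 cells seeded at 1,500/well the day before received HDAC-Glo reagent; signal read as luminescence after 30 min at room temperature.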

[12] = qHTS assay to identify small molecule HDAC inhibitors - cell viability counter screen (AID 1259365)
Outline: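 CellTiter-Glo luminescence (30 min, room temperature) reported viability after a 2 h compound exposure at 37 C. Cells: wild-type HCT-116, 1,500 per well, seeded the night before.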

[13] = qHTS assay to identify small molecule agonists of the sonic hedgehog signaling (Shh) pathway (AID 1259368; calls by dose curve;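 note: NIH/3T3-derived 3T3Gli1-Luc cells carrying a stable Gli1-driven firefly luciferase reporter; series mostly up to about 92 µM; nearly all actives have a fitted effect of over 15% in size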)
Outline: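 Stable NIH/3T3 Gli1-Luc reporter clone; 24 hr cpd exposure after a 4 hr settling period; luminescence endpoint.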

[14] = qHTS assay to identify small molecule antagonists of the sonic hedgehog signaling (Shh) pathway (AID 1259369; calls by dose curve; note: nearly all actives have a fitted effect of over 45% in size; note: potency is the fitted concentration of half-maximal effect)
Outline: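 Gli1 transcriptional reporter (firefly Luc) in NIH/3T3 background, conditioned-medium activated. 24hr exposure, luminescence endpoint.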

[15] = qHTS assay to identify small molecule phospholipidosis (PLD) inducers (AID 1259344; active = well fitted curve in the direction sought with a large enough effect; an effect the other way counts as inactive or inconclusive)
Outline: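 After 4 h attachment on collagen I, HepG2 cells were dosed with compound alongside LipidTOX Red, kept 24 h at 37 C, fixed, and imaged for lamellar phospholipid pits.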

[16] = qHTS assay to identify small molecule agonists of the sonic hedgehog signaling (Shh) pathway - cell viability counter screen (AID 1259366); note: nearly all actives have a fitted effect of over 50% in size; note: potency is the fitted concentration of half-maximal effect
Outline: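 Cytotoxicity counter screen: CellTiter-Fluor reagent added after 23 h compound exposure, then 1 h at 37C and fluorescence read. Cells were 3T3 Gli1-Luc, seeded 2,000 per well and dosed 4 h post-plating.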

[17] = qHTS assay to identify small molecule antagonists of the sonic hedgehog signaling (Shh) pathway - cell viability counter screen (AID 1259367); note: nearly all actives have a fitted effect of over 55% in size
Outline: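 Conditioned medium drove Shh signaling in 3T3 Gli1-Luc cells exposed to compounds at 37C and 5% CO2. Viability was determined from CellTiter-Fluor fluorescence, with reagent incubated 1 hr after 23 hr of treatment.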

[18] = A CellTox Green Cytotoxicity Assay to monitor cytotoxicity in HEK293 cells - 16 hour (AID 1224888); note: nearly all actives have a fitted effect of over 35% in size
Outline: as §2

[19] = molecular target: Androgen receptor (Homo sapiens) (UniProt P10275); assay: qHTS assay to identify small molecule antagonists of the androgen receptor (AR) signaling pathway using the MDA cell line in the presence of 0.5 nM R1881 (AID 1259243); note: nearly all actives have a fitted effect of over 50% in size; note: potency is the fitted concentration of half-maximal effect
Sequence of Androgen receptor (Homo sapiens) (P10275 whole entry, looked up): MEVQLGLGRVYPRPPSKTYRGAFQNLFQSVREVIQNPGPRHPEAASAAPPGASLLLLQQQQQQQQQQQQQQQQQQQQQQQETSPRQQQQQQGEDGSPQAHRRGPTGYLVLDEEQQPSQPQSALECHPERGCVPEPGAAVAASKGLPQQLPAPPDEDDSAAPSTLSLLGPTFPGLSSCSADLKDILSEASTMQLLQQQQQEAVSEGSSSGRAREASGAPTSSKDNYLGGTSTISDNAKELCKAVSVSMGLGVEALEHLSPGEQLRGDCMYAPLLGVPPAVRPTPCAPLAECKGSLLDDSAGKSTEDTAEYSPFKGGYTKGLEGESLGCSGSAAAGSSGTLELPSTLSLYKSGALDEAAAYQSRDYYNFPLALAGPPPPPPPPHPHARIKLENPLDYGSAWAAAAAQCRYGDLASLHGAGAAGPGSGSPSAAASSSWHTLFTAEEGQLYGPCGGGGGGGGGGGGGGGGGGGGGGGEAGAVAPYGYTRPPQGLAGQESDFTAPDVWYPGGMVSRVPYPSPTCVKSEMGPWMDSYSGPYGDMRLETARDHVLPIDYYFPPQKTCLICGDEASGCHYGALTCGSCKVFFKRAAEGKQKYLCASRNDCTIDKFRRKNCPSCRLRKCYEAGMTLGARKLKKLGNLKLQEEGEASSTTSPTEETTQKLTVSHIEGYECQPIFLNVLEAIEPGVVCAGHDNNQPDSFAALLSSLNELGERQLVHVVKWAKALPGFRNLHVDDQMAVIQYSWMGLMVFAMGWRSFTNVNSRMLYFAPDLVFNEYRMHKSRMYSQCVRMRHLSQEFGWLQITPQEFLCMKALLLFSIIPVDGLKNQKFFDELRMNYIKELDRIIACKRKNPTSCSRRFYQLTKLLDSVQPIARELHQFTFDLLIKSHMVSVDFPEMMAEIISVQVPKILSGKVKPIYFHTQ
Outline: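 Cells: MDA-kb2 (MMTV-luc). Stimulus: 0.5 nM R1881. Time: 16 hr, 37C, no CO2. Detection: ONE-Glo luminescence after 30 min at RT.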

[20] = molecular target: Estrogen receptor (Homo sapiens) (UniProt P03372); assay: qHTS assay to identify small molecule antagonists of the estrogen receptor alpha (ER-alpha) signaling pathway using the BG1 cell line in the presence of 0.1 nM 17-beta-estradiol (AID 1259244); note: nearly all actives have a fitted effect of over 50% in size
Sequence of Estrogen receptor (Homo sapiens) (P03372 whole entry, looked up): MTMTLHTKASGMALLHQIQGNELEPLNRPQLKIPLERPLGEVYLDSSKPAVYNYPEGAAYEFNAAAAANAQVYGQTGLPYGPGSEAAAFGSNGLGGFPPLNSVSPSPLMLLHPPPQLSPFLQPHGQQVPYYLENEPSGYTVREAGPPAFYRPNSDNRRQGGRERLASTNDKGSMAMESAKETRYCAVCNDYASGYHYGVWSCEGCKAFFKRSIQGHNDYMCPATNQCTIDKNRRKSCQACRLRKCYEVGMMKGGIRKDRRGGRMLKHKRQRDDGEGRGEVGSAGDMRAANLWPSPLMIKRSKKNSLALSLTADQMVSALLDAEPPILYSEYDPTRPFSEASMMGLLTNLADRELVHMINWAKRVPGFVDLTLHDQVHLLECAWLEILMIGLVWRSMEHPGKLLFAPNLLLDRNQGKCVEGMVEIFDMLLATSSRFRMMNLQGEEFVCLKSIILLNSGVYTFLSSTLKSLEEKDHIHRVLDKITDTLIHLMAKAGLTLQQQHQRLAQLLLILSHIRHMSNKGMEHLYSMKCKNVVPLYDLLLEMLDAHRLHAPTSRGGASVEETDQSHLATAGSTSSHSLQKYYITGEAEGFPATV
Outline: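 Seeding of stripped-serum-adapted VM7Luc4E2 cells, 24 h attachment, compound transfer, then 0.1 nM final 17beta-estradiol; after 22 h incubation, ONE-Glo reagent and luminescence reading.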
% is set by controls: 0 for no effect and ±100 for the full control effect.

COS(=O)(=O)C(F)(F)F
active: Potency [14] 14.3 µM
inactive: Potency [1] | Potency [2] | Potency [3] | Potency [4] | Potency [5] | Potency [6] | Potency [7] | Potency [8] | Potency [9] | Potency [10] | Potency [11] | Potency [12] | outcome [13]

CCCCc1ncc(/C=C(\Cc2cccs2)C(=O)O)n1Cc1ccc(C(=O)O)cc1
inactive: Potency [1] | Potency [2] | Potency [3] | Potency [4] | Potency [5] | Potency [6] | Potency [7] | Potency [8] | Potency [9] | Potency [10] | Potency [15] | Potency [11] | Potency [12] | Potency [16] | Potency [17] | outcome [13] | Potency [14]

O=S(c1cc(Cl)cc(Cl)c1O)c1cc(Cl)cc(Cl)c1O
active: Potency [14] 21.1 µM
inactive: Potency [1] | Potency [2] | Potency [3] | Potency [4] | Potency [5] | Potency [6] | Potency [18] | Potency [7] | Potency [9] | Potency [10] | Potency [19] | Potency [20] | Potency [11] | Potency [12] | Potency [17] | outcome [13]

O=C(O)CNCC(=O)O
inactive: cytotoxicity [1] -10.6% [at 6.97 µM] | cytotoxicity increase [2] -4.58% [at 6.97 µM] | cytotoxicity increase [3] -1.38% [at 6.97 µM] | activity change, negative = cytotoxic [4] -0.86% [at 6.97 µM] | activity change, negative = cytotoxicity [5] -8.06% [at 6.97 µM] | activity change, negative = cytotoxicity [6] -7.77% [at 6.97 µM] | activity change, negative = cytotoxicity [7] -5.44% [at 6.97 µM] | activity change, negative = cytotoxicity [9] 0.833% [at 8.39 µM] | viability change, negative = cytotoxic [10] -0.633% [at 8.39 µM] | activity, negative = inhibition [19] -3.67% [at 8.39 µM] | activity change, negative = inhibition [20] -6.61% [at 8.39 µM] | activity change, negative = inhibition [11] 10.7% [at 8.39 µM] | activity change, negative = cytotoxicity [12] -5.53% [at 8.39 µM] | viability change, negative = cytotoxic [16] 1.7% [at 8.39 µM] | viability change, negative = cytotoxic [17] 3.32% [at 8.39 µM] | activity change [13] 0.375% [at 8.39 µM] | activity change, negative = inhibition [14] 8.21% [at 8.39 µM]

C=CC(=O)OCCOc1ccccc1
active: Potency [16] 68.5 µM | Potency [14] 61.1 µM
inactive: Potency [1] | Potency [2] | Potency [3] | Potency [4] | Potency [5] | Potency [6] | Potency [7] | Potency [8] | Potency [9] | Potency [10] | Potency [11] | Potency [12] | Potency [17] | outcome [13]

C/C=C/C(=O)CC
inactive: cytotoxicity [1] 0.505% [at 15.8 µM] | cytotoxicity increase [2] 2.71% [at 15.8 µM] | cytotoxicity increase [3] 1.29% [at 15.8 µM] | activity change, negative = cytotoxic [4] 0.412% [at 15.8 µM] | activity change, negative = cytotoxicity [5] 0.822% [at 15.8 µM] | activity change, negative = cytotoxicity [6] 0.36% [at 15.8 µM] | activity change [18] 0.377% [at 15.8 µM, active compounds read high] | activity change, negative = cytotoxicity [7] 4.66% [at 15.8 µM] | viability change, negative = cytotoxic [10] -0.0358% [at 19 µM] | Potency [20] | activity change, negative = inhibition [11] -0.325% [at 19 µM] | activity change, negative = cytotoxicity [12] -0.534% [at 19 µM] | viability change, negative = cytotoxic [16] 14.7% [at 19 µM] | activity change [13] -3.94% [at 18.9 µM]
active: Potency [14] 5.9 µM

c1cc(CCCc2ccncc2)ccn1
inactive: Potency [1] | Potency [2] | Potency [3] | Potency [4] | Potency [5] | Potency [6] | Potency [18] | Potency [7] | Potency [9] | Potency [10] | Potency [20] | Potency [11] | Potency [12] | Potency [16] | Potency [17] | outcome [13]

CC(C)CC(=O)C1C(=O)c2ccccc2C1=O
active: Potency [19] 48.6 µM | Potency [14] 61.1 µM
inactive: Potency [1] | Potency [2] | Potency [3] | Potency [4] | Potency [5] | Potency [18] | Potency [7] | Potency [8] | Potency [9] | Potency [10] | Potency [12] | Potency [16] | Potency [17] | outcome [13]

COc1ccnc(CS(=O)c2nc3ccc(OC(F)F)cc3[nH]2)c1OC (stereo unspecified)
inactive: Potency [1] | Potency [2] | Potency [3] | Potency [4] | Potency [5] | Potency [6] | Potency [18] | Potency [7] | Potency [9] | Potency [10] | Potency [20] | Potency [15] | Potency [11] | Potency [12] | Potency [16] | Potency [17] | outcome [13] | Potency [14]

Cc1cccc(C)c1NC(=O)CN(CC(=O)O)CC(=O)O
inactive: Potency [1] | Potency [2] | Potency [3] | Potency [4] | Potency [5] | Potency [6] | Potency [7] | Potency [9] | Potency [10] | Potency [15] | Potency [11] | Potency [12] | Potency [16] | Potency [17] | outcome [13] | Potency [14]

CCO[C@H](Cc1ccc(OCCc2ccc(OS(C)(=O)=O)cc2)cc1)C(=O)O
inactive: Potency [1] | Potency [2] | Potency [3] | Potency [4] | Potency [5] | Potency [6] | Potency [18] | Potency [7] | Potency [10] | Potency [19] | Potency [20] | Potency [15] | Potency [11] | Potency [12] | Potency [16] | outcome [13] | Potency [14]

Nc1cc(C(=O)O)c(O)c(S(=O)(=O)O)c1
inactive: Potency [1] | Potency [2] | Potency [3] | Potency [4] | Potency [5] | Potency [6] | Potency [7] | Potency [8] | Potency [9] | Potency [10] | Potency [11] | Potency [12] | Potency [17] | outcome [13] | Potency [14]

CN1CCC(=C2c3ccccc3Sc3ccccc32)CC1
inactive: Potency [1] | Potency [3] | Potency [4] | Potency [5] | Potency [6] | Potency [18] | Potency [8] | Potency [9] | Potency [10] | Potency [20] | Potency [11] | Potency [12] | Potency [16] | Potency [17] | outcome [13]
active: Potency [2] 23.9 µM | Potency [19] 23.7 µM

CC1CCC(=O)C1=O (stereo unspecified)
inactive: Potency [1] | Potency [2] | Potency [3] | Potency [4] | Potency [5] | Potency [6] | Potency [18] | Potency [7] | Potency [9] | Potency [10] | Potency [20] | Potency [11] | Potency [12] | Potency [16] | Potency [17] | outcome [13] | Potency [14]

c1ccc(-c2ccccn2)nc1
inactive: Potency [1] | Potency [2] | Potency [3] | Potency [4] | Potency [5] | Potency [6] | Potency [18] | Potency [7] | Potency [9] | Potency [10] | Potency [19] | Potency [20] | Potency [11] | Potency [12] | Potency [16] | outcome [13]

O=C(O)C1(C(=O)Nc2ccc(Cl)cc2Cl)CC1
active: Potency [11] 13.7 µM
inactive: Potency [1] | Potency [2] | Potency [3] | Potency [4] | Potency [5] | Potency [6] | Potency [7] | Potency [8] | Potency [9] | Potency [10] | Potency [19] | Potency [20] | Potency [12] | Potency [16] | outcome [13] | Potency [14]
